The supplement of paper PMC8975748
Where a name gives a salt, the structure may show the parent alone. ± gives the standard deviation of the averaged measurements.

What was measured:
[1] = system: Saccharomyces cerevisiae BY4741 SeMeCo community; assay: mean cell size (pixel area) (pixels); higher = larger cells; conditions: 10 µM; 24 h; SM minimal medium
In short: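 Mean cell pixel area per well was measured in a four-plasmid fluorescent community of Saccharomyces cerevisiae BY4741, where every plasmid complements one auxotrophy and carries a fluorescent marker. Cells from an overnight preculture at OD600 = 1.0 were diluted to OD600 = 0.3 and dispensed at 70 µl into 384-well plates acoustically predosed with drug to a final 10 µM in SM medium. Incubation lasted 24 h, followed by paraformaldehyde fixation, automated confocal imaging and analysis in Harmony. Reported figures are averaged over 3 replicates. Same SeMeCo high-content imaging drug screen: Selleck FDA-approved drugs at 10 µM, 24 h in SM medium, 384-well plates, 3 replicates.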

[2] = system: Saccharomyces cerevisiae BY4741 SeMeCo community; assay: z-score of prototroph abundance vs DMSO median; higher = larger share of this subpopulation than in DMSO controls; conditions: 10 µM; 24 h; SM minimal medium; subpopulation (auxotrophy): Prototroph
In short: (§1)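 Automated confocal microscopy of paraformaldehyde-fixed cells was used to follow a Saccharomyces cerevisiae BY4741 community carrying four plasmids, each restoring one auxotrophy and encoding a distinct fluorescent protein. The community was pre-grown overnight to OD600 1.0, diluted to 0.3, and added at 70 µl to 384-well plates acoustically predosed with library drugs (10 µM final) for 24 h of growth in minimal SM medium. Single-auxotroph fluorescent strains set thresholds and autofluorescence correction, and each subpopulation's abundance was scored as a z-score against the vehicle-well median.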

[3] = system: Saccharomyces cerevisiae BY4741 SeMeCo community; assay: z-score of subpopulation abundance vs DMSO median, subpopulation auxotrophic for M; higher = larger share of this subpopulation than in DMSO controls; conditions: 10 µM; 24 h; SM minimal medium; subpopulation (auxotrophy): M
In short: as §1

[4] = system: Saccharomyces cerevisiae BY4741 SeMeCo community; assay: z-score of subpopulation abundance vs DMSO median, subpopulation auxotrophic for L; higher = larger share of this subpopulation than in DMSO controls; conditions: 10 µM; 24 h; SM minimal medium; subpopulation (auxotrophy): L
In short: as §1

[5] = system: Saccharomyces cerevisiae BY4741 SeMeCo community; assay: z-score of subpopulation abundance vs DMSO median, subpopulation auxotrophic for U; higher = larger share of this subpopulation than in DMSO controls; conditions: 10 µM; 24 h; SM minimal medium; subpopulation (auxotrophy): U
In short: as §1

[6] = system: Saccharomyces cerevisiae BY4741 SeMeCo community; assay: z-score of subpopulation abundance vs DMSO median, subpopulation auxotrophic for H; higher = larger share of this subpopulation than in DMSO controls; conditions: 10 µM; 24 h; SM minimal medium; subpopulation (auxotrophy): H
In short: as §1

[7] = system: Saccharomyces cerevisiae BY4741 SeMeCo community; assay: z-score of subpopulation abundance vs DMSO median, subpopulation auxotrophic for LU; higher = larger share of this subpopulation than in DMSO controls; conditions: 10 µM; 24 h; SM minimal medium; subpopulation (auxotrophy): LU
In short: as §1

[8] = system: Saccharomyces cerevisiae BY4741 SeMeCo community; assay: z-score of subpopulation abundance vs DMSO median, subpopulation auxotrophic for LM; higher = larger share of this subpopulation than in DMSO controls; conditions: 10 µM; 24 h; SM minimal medium; subpopulation (auxotrophy): LM
In short: as §1

[9] = system: Saccharomyces cerevisiae BY4741 SeMeCo community; assay: z-score of subpopulation abundance vs DMSO median, subpopulation auxotrophic for HM; higher = larger share of this subpopulation than in DMSO controls; conditions: 10 µM; 24 h; SM minimal medium; subpopulation (auxotrophy): HM
In short: as §1

[10] = system: Saccharomyces cerevisiae BY4741 SeMeCo community; assay: z-score of subpopulation abundance vs DMSO median, subpopulation auxotrophic for HU; higher = larger share of this subpopulation than in DMSO controls; conditions: 10 µM; 24 h; SM minimal medium; subpopulation (auxotrophy): HU
In short: as §1

[11] = system: Saccharomyces cerevisiae BY4741 SeMeCo community; assay: z-score of subpopulation abundance vs DMSO median, subpopulation auxotrophic for UM; higher = larger share of this subpopulation than in DMSO controls; conditions: 10 µM; 24 h; SM minimal medium; subpopulation (auxotrophy): UM
In short: as §1

[12] = system: Saccharomyces cerevisiae BY4741 SeMeCo community; assay: z-score of subpopulation abundance vs DMSO median, subpopulation auxotrophic for HL; higher = larger share of this subpopulation than in DMSO controls; conditions: 10 µM; 24 h; SM minimal medium; subpopulation (auxotrophy): HL
In short: as §1

[13] = system: Saccharomyces cerevisiae BY4741 SeMeCo community; assay: z-score of subpopulation abundance vs DMSO median, subpopulation auxotrophic for HLU; higher = larger share of this subpopulation than in DMSO controls; conditions: 10 µM; 24 h; SM minimal medium; subpopulation (auxotrophy): HLU
In short: as §1

[14] = system: Saccharomyces cerevisiae BY4741 SeMeCo community; assay: z-score of subpopulation abundance vs DMSO median, subpopulation auxotrophic for HLM; higher = larger share of this subpopulation than in DMSO controls; conditions: 10 µM; 24 h; SM minimal medium; subpopulation (auxotrophy): HLM
In short: as §1

[15] = system: Saccharomyces cerevisiae BY4741 SeMeCo community; assay: z-score of subpopulation abundance vs DMSO median, subpopulation auxotrophic for HUM; higher = larger share of this subpopulation than in DMSO controls; conditions: 10 µM; 24 h; SM minimal medium; subpopulation (auxotrophy): HUM
In short: as §1

[16] = system: Saccharomyces cerevisiae BY4741 SeMeCo community; assay: z-score of subpopulation abundance vs DMSO median, subpopulation auxotrophic for LUM; higher = larger share of this subpopulation than in DMSO controls; conditions: 10 µM; 24 h; SM minimal medium; subpopulation (auxotrophy): LUM
In short: as §1

[17] = system: Saccharomyces cerevisiae BY4741 SeMeCo community; assay: z-score of subpopulation abundance vs DMSO median, subpopulation auxotrophic for HLUM; higher = larger share of this subpopulation than in DMSO controls; conditions: 10 µM; 24 h; SM minimal medium; subpopulation (auxotrophy): HLUM
In short: as §1

Row | Structure (SMILES) | mean cell size [1] | z-score of prototroph abundance [2] | z-score of subpopulation abundance [3] | z-score of subpopulation abundance [4] | z-score of subpopulation abundance [5] | z-score of subpopulation abundance [6] | z-score of subpopulation abundance [7] | z-score of subpopulation abundance [8] | z-score of subpopulation abundance [9] | z-score of subpopulation abundance [10] | z-score of subpopulation abundance [11] | z-score of subpopulation abundance [12] | z-score of subpopulation abundance [13] | z-score of subpopulation abundance [14] | z-score of subpopulation abundance [15] | z-score of subpopulation abundance [16] | z-score of subpopulation abundance [17]
1 | COCC1=C(C(=O)OC(C)OC(=O)OC(C)C)N2C(=O)[C@@H](NC(=O)/C(=N\OC)c3csc(N)n3)[C@H]2SC1 (stereo partly drawn) [Cefpodoxime proxetil] | 12.25 ± 0.089 | -0.89 | 0.5 | -0.07 | 0.51 | -0.09 | 0.31 | 0.62 | 0.76 | 0.99 | 0.01 | -0.24 | 0.57 | -0.08 | 0.76 | 0.36 | 0.35
2 | O=c1n(CCCN2CCN(c3cccc(Cl)c3)CC2)nc2ccccn12 [Trazodone HCl] | 12.6 ± 0.15 | -0.06 | 2.19 | -1.59 | -0.6 | -0.86 | -0.97 | -0.41 | 0.92 | 0.33 | 0.22 | -0.82 | -0.83 | 0.04 | 0.45 | -0.51 | -0.57
3 | CC/C(=C(\c1ccccc1)c1ccc(OCCN(C)C)cc1)c1ccccc1 [Tamoxifen] | 11.75 ± 0.092 | -0.91 | 0.18 | 0.96 | -0.18 | 1.57 | 0.89 | 1.82 | 0.93 | 1.39 | 0.21 | 0.95 | 0.93 | 0.89 | 0.85 | 0.23 | 0.09
4 | CNC1CCCN(c2c(F)cc3c(=O)c(C(=O)O)cn(C4CC4)c3c2OC)C1 (stereo not drawn) [Balofloxacin] | 12.32 ± 0.029 | -0.14 | 0.44 | -0.33 | 0.18 | – | -0.04 | -0.13 | -0.09 | 0.32 | 0.59 | -0.7 | -0.57 | -0.9 | 0.67 | 0.17 | -0.35
5 | C[C@@H](O)[C@H]1C(=O)N2C(C(=O)OCOC(=O)C(C)(C)C)=C(SC3CN(C4=NCCS4)C3)[C@H](C)[C@H]12 [Tebipenem Pivoxil] | 12.4 ± 0.16 | 0.66 | -0.17 | 0 | 0.02 | – | -0.6 | 0.18 | -0.9 | -0.03 | -0.27 | -0.41 | -0.99 | -0.55 | -0.67 | 0.09 | -0.74
6 | CCCNCC(O)COc1ccccc1C(=O)CCc1ccccc1 (stereo not drawn) [Propafenone HCl] | 12.36 ± 0.1 | 0.15 | -0.38 | -0.54 | 0.55 | -0.52 | -0.32 | 0.27 | -0.15 | 0.58 | 0.94 | -0.37 | -0.61 | -0.63 | -0.3 | 0.61 | 0.05
7 | CCCCCCCCCCCCCCCCOP(=O)([O-])OCC[N+](C)(C)C [Miltefosine] | 7.76 ± 0.26 | -22.6 | -7.93 | -5.76 | -5.15 | -10.2 | 7.16 | -4.09 | 0.26 | 1.54 | 31.2 | 3.75 | 0.88 | 15.6 | 142 | 20.4 | 161
8 | CN(C)CCC=C1c2ccccc2C(C)(C)c2ccccc21 [Melitracen hydrochloride] | 12 ± 0.24 | 1 | -0.28 | -0.61 | -0.05 | -1.7 | -0.8 | -0.58 | -0.45 | -0.73 | -0.21 | -1.23 | -1.72 | -1.11 | -0.78 | -0.83 | -0.56
9 | C[C@@H](O)[C@H]1C(=O)N2C(C(=O)O)=C(S[C@@H]3CN[C@H](C(=O)N(C)C)C3)[C@H](C)[C@H]12 [Meropenem] | 12.4 ± 0.19 | 0.37 | -0.33 | 0.05 | -0.22 | – | -0.26 | -0.29 | 0.18 | -0.01 | -0.33 | -0.23 | 0.14 | -0.34 | 0.12 | -0.39 | -0.68
10 | NC[C@H]1O[C@H](O[C@H]2[C@H](O)[C@@H](O[C@H]3O[C@H](CO)[C@@H](O)[C@H](N)[C@H]3O)[C@H](N)C[C@@H]2N)[C@H](O)[C@@H](O)[C@@H]1O [Kanamycin sulfate] | 11.9 ± 0.26 | -0.43 | 0.84 | 1.91 | -0.55 | 1.26 | -0.08 | 1.55 | 1.34 | -0.5 | -0.15 | 1.08 | 0.63 | -0.02 | 0.21 | 0.52 | -0.1
11 | CNCc1cc(-c2ccccc2F)n(S(=O)(=O)c2cccnc2)c1 [Vonoprazan Fumarate (TAK-438)] | 12.3 ± 0.26 | 0 | 0.45 | -1.45 | 0.84 | -0.55 | -0.72 | -0.98 | -0.52 | -0.16 | -0.09 | -1.38 | -0.64 | -0.4 | -0.68 | -0.32 | -0.37
12 | Cc1cc(C)nc(NS(=O)(=O)c2ccc(N)cc2)n1 [Sulfamethazine Sodium Salt] | 12.28 ± 0.095 | 0.49 | -1.42 | 0.3 | -0.43 | 0.36 | -0.11 | -0.63 | -0.79 | 0.05 | -0.8 | -0.24 | -0.28 | -0.15 | -0.93 | -0.01 | 0.81
13 | Cc1c(Nc2ncccc2C(=O)O)cccc1C(F)(F)F [Flunixin Meglumin] | 12.6 ± 0.17 | 0.11 | -0.95 | -1.33 | 0.63 | -0.33 | -0.33 | -1.23 | -0.07 | -0.19 | 0.51 | -0.74 | -1 | -0.58 | 0.12 | -0.14 | 0
